Laboratory results: PubChem BioAssay (Tox21)
Results filed as inconclusive are left out. A number with no mark means an inactive call. Calls follow the shape of the dose curve; as a rule, active = well fitted inhibition curve with a large enough effect in the repeat runs; inconclusive = weak or mixed curves; inactive = no such curve, though single readings can be large or run the other way.

Target: Cytochrome P450 3A4 (Homo sapiens) (UniProt P08684)
Assay: Cytochrome P450 Family 3 Subfamily A Member 4 (CYP3A4) small molecule antagonists: luciferase reporter qHTS assay (AID 1671201); also: nearly all actives have a fitted effect of over 50% in size
Conditions: P450-Glo CYP3A4 enzyme, luciferin luminescence, 1 h; series mostly up to 115 µM; activity change, negative = inhibition: at the top concentration
Summary of the method: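 Enzyme and proluciferin substrate are mixed with test chemicals for 10 min, then NADPH regeneration system drives turnover for 1 h at room temperature. A detection reagent halts the reaction; luminescence after 20 min gives relative activity.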
% is scaled to controls: 0 for no effect and ±100 for the full control effect.

Sequence of Cytochrome P450 3A4 (Homo sapiens) (P08684 whole entry, looked up): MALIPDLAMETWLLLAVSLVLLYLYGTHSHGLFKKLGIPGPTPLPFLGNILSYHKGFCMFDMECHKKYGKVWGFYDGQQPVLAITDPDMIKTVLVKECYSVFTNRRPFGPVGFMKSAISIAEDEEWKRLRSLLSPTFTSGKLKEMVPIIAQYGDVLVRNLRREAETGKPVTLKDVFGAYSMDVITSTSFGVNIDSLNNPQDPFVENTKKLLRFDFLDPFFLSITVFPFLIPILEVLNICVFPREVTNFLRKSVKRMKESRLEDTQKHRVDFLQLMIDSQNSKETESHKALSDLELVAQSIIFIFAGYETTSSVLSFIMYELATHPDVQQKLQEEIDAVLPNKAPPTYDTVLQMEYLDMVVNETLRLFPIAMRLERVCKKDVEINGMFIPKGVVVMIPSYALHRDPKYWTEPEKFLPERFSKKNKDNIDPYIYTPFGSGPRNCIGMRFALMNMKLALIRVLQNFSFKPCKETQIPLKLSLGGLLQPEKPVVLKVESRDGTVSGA

| SMILES | activity change, negative = inhibition |
| --- | --- |
| CC1(C)SC(C)(C)SC(C)(C)S1 | 1.03% |
| COc1cc(C(=O)N2CCOCC2)cc(OC)c1OC | 10.5% [at 52.9 µM] |
| O=C(O)c1ccc[n+]([O-])c1 | 11.1% [at 52.9 µM] |
| Fc1ccccc1-c1ccccc1 | 10.2% |
| COc1ccc2cc(C=O)ccc2c1 | 3.12% [at 52.9 µM] |
| O=c1[nH]c(=O)n([C@H]2O[C@H](CO)[C@@H](O)[C@@H]2O)cc1/C=C\Br | -6.6% [at 52.9 µM] |
| NCC[C@H](O)C(=O)N[C@@H]1C[C@H](N)[C@@H](O[C@H]2O[C@H](CN)[C@@H](O)[C@H](O)[C@H]2O)[C@H](O)[C@H]1O[C@H]1O[C@H](CO)[C@@H](O)[C@H](N)[C@H]1O | 8.51% [at 0.435 µM] |
| CCC(=O)/C=C/c1ccc(OC)cc1 | 41.6% |
| Cc1c(C)n(CCN(C)C)c2ccc(C(=O)OCCN(C)C)cc12 | 12.9% [at 52.9 µM] |
| O=c1[nH]c2ccccc2c(=O)n1CCCl | -6.03% [at 52.9 µM] |
| C=C(C)[C@@H]1CCC2=CC(=O)C[C@@H](C)[C@]2(C)C1 | -17.6% |
| C[N+](C)(C)CC[N+]1(C)Cc2c(Cl)c(Cl)c(Cl)c(Cl)c2C1 | 2.59% [at 52.9 µM] |
| COc1cc(C)cc(O)c1 | 1.37% |
| CC(C)CCOC(=O)CC(C)C | 0.586% |
| C=CC(=O)OCCCCCC | 7.05% |
| OC1OC[C@@H](O)[C@H](O)[C@H]1O (stereo partly specified) | 8.73% |

| SMILES | activity change, negative = inhibition |
| --- | --- |
| C#CC(C)(O)CC(C)C (stereo unspecified) | 5.53% |
| CNc1ncnc2nc[nH]c12 | -5.37% |
| CC(=O)N[C@@H](CCC(N)=O)C(=O)O | 12.4% [at 52.9 µM] |
| NC(=O)c1ncn([C@@H]2O[C@H](CO)[C@@H](O)[C@H]2O)c1N | 3.5% [at 52.9 µM] |
| CCCC=O | -2.68% |
| C=CCOCC(O)CS(=O)(=O)O (stereo unspecified) | -3.02% |
| OCCN1C[C@H](O)[C@@H](O)[C@H](O)[C@H]1CO | 4.09% [at 52.9 µM] |
| CCCCNc1ccccc1 | -2.35% |
| Nc1ccn(C2CO[C@H](CO)O2)c(=O)n1 (stereo partly specified) | 11% [at 52.9 µM] |
| C=C(C)C1CC=C(C)C(O)C1 (stereo unspecified) | 40.4% |
| O=C(O)Cc1cc(I)c(Oc2cc(I)c(O)c(I)c2)c(I)c1 | 50% [at 52.9 µM] |
| C1CCCCCCCCCCC1 | 3.28% [at 23.6 µM] |
| CCCCCOC(=O)Nc1nc(=O)n([C@@H]2O[C@H](C)[C@@H](O)[C@H]2O)cc1F | 9.14% [at 52.9 µM] |
| CN(C)N=Nc1ccccc1 | 15.1% |
| CO[Si](CCCNCCC[Si](OC)(OC)OC)(OC)OC | 6.8% |
